The results in this text go back to the supplement of paper PMC4894684.

The subject of the experiment is Toxoplasma gondii RH (in HFF). The experiment in a line: parasite growth relative to the screen mean (all compounds = 100%); higher = less inhibition of parasite growth. The following applies: 5 µM; 72 h; oxygen 21 %. In a few lines:
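RH β-Gal–GFP Toxoplasma at MOI 1:5 was used to infect confluent human foreskin fibroblasts in 96-well plates within 2 h of pin-transferring compounds to 5 µM final. After 72 h at 21% O2, parasite number was determined by CPRG β-Gal assay against standard curves on the same plate. Growth is relative to the screen mean and averaged over two screens, with all compounds = 100%.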

Where a name gives a salt, the structure may show the parent alone. ± gives the standard deviation of the averaged measurements.

`CCn1c(=O)[nH]c2cc(Cl)c(Cl)cc21` displayed a parasite growth of 89.8 ± 61%.

`COC1(C2=NCCN2)COc2ccccc2O1` (centres undefined): the parasite growth was 136 ± 3.9%.

The compound `COC(=O)/C=C/c1cccc(N(Cc2ccc(-c3ccc(N(C)C)cc3)cc2)C(=O)C2CCCCC2)c1` [Fexaramine] gave a parasite growth of 159 ± 7.7%.

For `CCc1ccc(OCc2ccccc2C(=O)Nc2ccc3nc(C)cc(N)c3c2)cc1`, the parasite growth was below 0%.

Consider `Clc1ccc2nsnc2c1NC1=NCCN1` [Tizanidine hydrochloride], for which the parasite growth is 113 ± 2.4%.

Turning to `CC1=C(/C=C/C(=C/C=C/C(C)=C/C(=O)O)c2ccc(C)cc2)C(C)(C)CCC1`, the parasite growth is 94.1 ± 23%.

`Cc1oncc1C(=O)Nc1ccc(C(F)(F)F)cc1` [Leflunomide] came in with a parasite growth of 106 ± 61%.

As to `CC(C)(C=O)Cc1cc(C(C)(C)C)c(O)c(C(C)(C)C)c1`, the parasite growth came out at 199 ± 11%.

For the compound `COc1c(C)c2c(c(O)c1C/C=C(\C)CCC(=O)O)C(=O)OC2` [Mycophenolic acid], the parasite growth is below 0%.

For the compound `Nc1cc(N2CCCCC2)nc(N)[n+]1[O-]` [Minoxidil], the parasite growth came to 111 ± 13%.

For the compound `OCC1OC(n2cnc3c(NC4CCCC4)nc(Cl)nc32)C(O)C1O` (centres undefined) [2-Chloro-N6-cyclopentyladenosine], the parasite growth is 138 ± 11%.

In the case of `O=C1CCC(N2C(=O)c3ccccc3C2=O)C(=O)N1` (centres undefined) [Thalidomide], the parasite growth came out at 151 ± 46%.

Compound `NS(=O)(=O)C#Cc1ccccc1` [Pifithrin->m] registered a parasite growth of 123 ± 13%.

With `COC(=O)c1c(C)[nH]c(C)c1C(=O)c1ccccc1Cc1ccccc1`, the parasite growth was found to be 116 ± 37%.

On to `Nc1ncn([C@H]2C[C@H](O)[C@@H](CO)O2)c(=O)n1` [Decitabine], for which the parasite growth was found to be 119 ± 9.9%.

With `Cc1ccc(CC2(O)CCN(CCOc3ccc(O)cc3)CC2)cc1`, the parasite growth was 111 ± 35%.

`OC(c1ccccc1)C1CCN(CCc2ccccc2)CC1` (centres undefined): the parasite growth turned out to be 70.7 ± 12%.

`O=C1NC(c2cccc([N+](=O)[O-])c2)=CCN1c1ccccc1O` [Icilin] returned a parasite growth of 128 ± 36%.

`CCc1cc(Cl)c(OC)c(C(=O)NC[C@@H]2CCCN2CC)c1O` [Eticlopride hydrochloride] displayed a parasite growth of 106 ± 11%.

The compound `OCc1cc(C(O)CNCCCCCCOCCCCc2ccccc2)ccc1O` (centres undefined) [Salmeterol] had a parasite growth of 14.4 ± 11%.

`COc1cc2c(CCNC(C)=O)c[nH]c2cc1Cl` [6-Chloromelatonin] returned a parasite growth of 131 ± 24%.

As for `CCC(C)(C)C(=O)O[C@H]1C[C@@H](C)C=C2C=C[C@H](C)[C@H](CC[C@@H]3C[C@@H](O)CC(=O)O3)[C@H]21` [Simvastatin], the parasite growth was found to be 110 ± 18%.

`Nc1[nH]nc2nc3ccccc3nc12` displayed a parasite growth of 142.8 ± 0.82%.

For `CSc1ccc2c(c1)C(N1CCN(C)CC1)Cc1ccccc1S2` (centres undefined) [Methiothepin maleate], the parasite growth was below 0%.
